This assay deals with TK-10 renal. Briefly: NCI-60 one-dose screen, 48 h (100 = growth as untreated, 0 = no growth, -100 = all killed). The following applies: 10 µM unless noted.

Where “and” joins values, the source holds several entries; their conditions need not be identical. Identical values can stand only once. Compounds without any hit were thinned out: in the full panel of roughly 83,000, 20% have a hit.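 Method: cells in 96-well plates; compound added at one concentration; 48 h incubation; percent growth measured; values under 10 scored active.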 Calls of active or inactive are those of the source.

Regarding `COc1ccc2c(c1)C(OC)C1c3c(cc4c(c3-2)OCO4)CCN1C` (stereo unspecified), the growth is -18.2% [100 µM] (active) and -91.5% [100 µM] (active).
As for `O=C(CCc1ccccc1)ON1C(=S)NC(c2ccccc2)(c2ccccc2)C1=S`, the growth is -6.92% [100 µM] (active) and -21.7% [100 µM] (active).
Consider `CC1=C(Cl)C[C@@H](/C(C)=C\Cl)O[C@@]1(O)C(Br)Br`, for which the growth is 101% [100 µM] (inactive) and -87.5% [100 µM] (active).
For the compound `C=C1C(=O)OC2CC1C(OC(=O)/C=C/c1ccccc1)C/C(C)=C/CC/C(C)=C/CCC2(C)O` (stereo unspecified), the growth is -99.2% [100 µM] (active) and -83.5% [100 µM] (active).
With `Fc1cccc(F)c1C1SCc2nc3cc4ccccc4cc3n21` (stereo unspecified), the growth is 27% [100 µM] (inactive) and 34.3% [100 µM] (inactive).
In the case of `C=CCO/N=C/c1cc(NC(=S)c2ccoc2C)ccc1Cl`, the growth was -93.7% [100 µM] (active) and -93.1% [100 µM] (active).
`CCOc1cc2c(cc1O)/C(=N\OC)C[C@@H]1[C@@H]2CC[C@]2(C)[C@@H](O)CC[C@@H]12`: the growth was -12.5% [100 µM] (active) and -99.5% [100 µM] (active).
The result for `CCOC(=O)COc1cc(-c2ccccc2F)nc2cc3c(cc12)OCO3` reads 126% [100 µM] (inactive) and 78.4% [100 µM] (inactive); that for `CC1(C=O)CCC23COC4(CCC5C6(C)CCC(OC7OCC(OC8OC(CO)C(O)C(OC9OC(CO)C(O)C(O)C9O)C8OC8OCC(O)C(O)C8O)C(O)C7OC7OC(CO)C(O)C(O)C7O)C(C)(C)C6CCC5(C)C4(C)CC2O)C3C1` (stereo unspecified), -87.3% [100 µM] (active) and -69.8% [100 µM] (active).
For `S=C1NC2=C(COc3ccccc32)C(c2ccc(Cl)cc2)N1` (stereo unspecified), the growth is -3.55% [100 µM] (active) and -100% [100 µM] (active).
Regarding `CC1OC(OC2C(OC3CCC4(C)C(CCC5(C)C4CC=C4C6CC(C)(C)CCC6(C(=O)O)CCC45C)C3(C)CO)OCC(O)C2O)C(O)C(O)C1O` (stereo unspecified), the growth was -92.1% [100 µM] (active) and -100% [100 µM] (active).
In the case of `CC1=C(C2=C(C)C(=O)C(=O)c3cc(C)ccc32)c2ccc(C)cc2C(=O)C1=O`, the growth is -100% [100 µM] (active).
As to `COc1ccc(Nc2nc3ccc(C(F)(F)F)cc3nc2C(=O)O)cc1`, the growth is -10.5% [100 µM] (active) and -93.8% [100 µM] (active).
In the case of `CC1(C)CCC2(C(=O)O)C(O)CC3(C)C(=CCC4C5(C)CCC(OC6OCC(O)C(O)C6OC6OCC(O)C(O)C6OC6OCC(O)C(OC7OC(CO)C(O)C(O)C7O)C6O)C(C)(C)C5CCC43C)C2C1` (stereo unspecified), the growth is 116% [100 µM] (inactive) and 15.1% [100 µM] (inactive).
As for `CC(C)(C)N/N=C(/Cc1nc2c3c(ccc2[nH]c1=O)C(=O)c1ccccc1C3=O)C(=O)NC1=C(Cl)C(=O)c2ccccc2C1=O`, the growth was 59.3% [100 µM] (inactive) and -41.1% [100 µM] (active).
As for `C=C1C(=O)OC2CC3(C)CCCC(C)C3=CC12` (stereo unspecified), the growth was -100% [100 µM] (active) and -97% [100 µM] (active).
`Cc1c2c(c(C)c3c[n+](C)ccc13)Oc1ccccc1O2`: the growth is -2.16% [100 µM] (active) and -100% [100 µM] (active).
The result for `Cc1cc(O)c2c(c1)C(=O)C(c1c(C)cc3c(c1O)C(=O)C1OC1C3=O)=CC2=O` (stereo unspecified) reads -99.7% [100 µM] (active) and -86.5% [100 µM] (active); that for `CCOc1ccc(NC(=O)/C(=N\N)C(C(=O)OC)c2nc3ccc(Cl)cc3[nH]c2=O)cc1` (stereo unspecified), 128% [100 µM] (inactive) and 85.6% [100 µM] (inactive); that for `N=C1C(=N)c2ccccc2-c2ccccc21`, 51.2% [100 µM] (inactive) and 3.24% [100 µM] (active).
As to `COC(=O)[C@]1(C)CCC[C@@]2(C)[C@@H]3C[C@@H]4[C@H]5C[C@@]3(CC[C@@H]21)C[C@@]45C`, the growth was -88.2% [100 µM] (active) and -65.7% [100 µM] (active).

Values taken from PubChem BioAssay (NCI).
